Compounds without any hit were thinned out: in the full panel of roughly 83,000, 20% have a hit.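 For each line, cells grew in 96-well plates with the test compound present at a single concentration for 48 hours.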 Unmarked numbers belong to inactive results. Calls of active or inactive are those of the source. The calls were made as follows: active = growth percent below 10; inactive = the rest.

What all share (assay): NCI-60 one-dose screen, 48 h (100 = growth as untreated, 0 = no growth, -100 = all killed)
Common to all, as to details: 10 µM unless noted

The test system of assay [1] is SK-MEL-2 melanoma.
For assay [2], the system named is SN12C renal.
Assay [3] concerns UO-31 renal.
Assay [4] deals with TK-10 renal.
The subject of assay [5] is ACHN renal.
The subject of assay [6] is CAKI-1 renal.
Assay [7] has as its system CCRF-CEM leukemia.
Assay [8] has as its system MOLT-4 leukemia.
The subject of assay [9] is SR leukemia.
In assay [10] the test system is OVCAR-8 ovarian.
Assay [11] concerns OVCAR-5 ovarian.
Assay [12] relates to OVCAR-4 ovarian.
Assay [13] has as its system SK-OV-3 ovarian.
Assay [14] has as its system IGROV1 ovarian.
For assay [15], the system named is OVCAR-3 ovarian.
The test system of assay [16] is HS 578T breast.
Assay [17] concerns NCI/ADR-RES ovarian.
Assay [18] has as its system A498 renal.
In assay [19] the test system is RPMI-8226 leukemia.

With `CCOC(=O)N[C@H]1CCc2cc(OC)c(OC)c(OC)c2-c2ccc(SC)c(=O)cc21`, the growth in assay [1] was 32.2%; in assay [2], 26.8%; in [3] it was 47%; in assay [4] it was 43.7%; in assay [5] it was 28.3%; in [6] it was 19.7%. Further, the growth was 21.9% in assay [7]; 9.15% (active) in [8]; 3.83% (active) in [9]; 20.8% in [10]; 23.3% in assay [11]; 53.4% in assay [12]. For the same compound, the growth in [13] is 28.7%; in [14] it was 21.7%; in assay [15], -9.45% (active); in assay [16], 9.15% (active); in assay [17], 0.533% (active).

As to `CCOC(=O)/C(C#N)=C\c1c[nH]c2ccccc12`, the growth in assay [1] is 105%; in assay [2], 90.5%; in assay [3], 69.6%; in assay [4], 221%; in assay [5] it was 85.1%; in [6] it was 30.8%. The growth was 153% in assay [18]; 108% in assay [7]; 81.6% in assay [8]; 55.7% in assay [19]; 85% in assay [10]; 111% in assay [11]. Further, the growth in assay [12] is 86.8%; in assay [13] it was 96.2%; in assay [15], 103%; in [16] it was 116%; in assay [17], 88.5%.

For `CC(C)=CCC[C@@H](C)[C@H]1CC[C@@]2(C)C3=C(CC[C@]12C)[C@@]1(C)CC[C@H](O)C(C)(C)[C@@H]1CC3`, the growth in assay [1] is 118%; in [2], 102%; in assay [3] it was 111%; in [4] it was 112%; in assay [5], 101%; in assay [6] it was 99.1%. Further, the growth is 114% in [18]; 99% in assay [8]; 93.4% in assay [9]; 102% in assay [19]; 102% in [10]; 107% in assay [11]. Also, the growth is 105% in assay [12]; 108% in [13]; 115% in assay [14]; 122% in assay [15]; 110% in assay [17].

In the case of `O=Cc1ccc(F)cc1`, the growth in assay [1] was 129%; in assay [2] it was 98%; in [3] it was 82%; in assay [4], 113%; in [5], 95.6%; in assay [6] it was 88.4%. For the same compound, the growth is 103% in assay [18]; 110% in assay [8]; 111% in assay [9]; 105% in [19]; 103% in assay [10]; 102% in assay [11]. Further, the growth in assay [12] was 106%; in assay [13], 109%; in assay [14], 95.2%; in [15], 111%; in [17] it was 107%.

With `O=[N+]([O-])c1c(Cl)ncnc1Cl`, the growth in assay [1] was 110%; in assay [2], 111%; in [3] it was 101%; in assay [4], 107%; in [5], 94.8%; in assay [18], 90%. In addition, the growth was 99.1% in [7]; 112% in assay [8]; 96% in [9]; 96.2% in assay [19]; 104% in [10]; 85.7% in assay [11]. Further, the growth in [12] is 103%; in assay [13], 104%; in assay [14] it was 117%; in assay [15] it was 105%; in assay [17] it was 118%.

`CC(CO)(CO)C(=O)O`: the growth in assay [1] was 108%; in assay [2], 105%; in [3], 98.6%; in [4], 103%; in [5] it was 103%; in assay [6] it was 99%. Besides, the growth in assay [18] is 85.3%; in assay [7], 93.5%; in assay [8], 108%; in assay [19] it was 97.2%; in assay [10], 111%; in assay [11], 98.2%. Further, the growth in assay [12] was 105%; in assay [13], 105%; in assay [14], 126%; in assay [15], 106%; in assay [16], 98.8%; in [17] it was 103%.

As to `CCOC(=O)c1c[nH][nH]c1=O`, the growth in assay [1] was 94.1%; in [2], 104%; in [3], 93.7%; in assay [4], 111%; in assay [5], 106%; in assay [18], 98.5%. For the same compound, the growth in assay [7] was 107%; in assay [8], 106%; in [9], 109%; in assay [19], 93%; in assay [10], 105%; in [11], 94.8%. Moreover, the growth was 101% in assay [12]; 110% in assay [13]; 112% in [15]; 119% in assay [16]; 98.4% in [17].

As for `CCOC(=O)C(CCC#N)(CCC#N)C(=O)OCC`, the growth in assay [1] was 112%; in assay [2] it was 105%; in assay [3], 95.2%; in assay [4], 102%; in assay [5], 109%; in assay [6] it was 102%. Moreover, the growth in assay [7] is 94.7%; in assay [8] it was 97.3%; in assay [9], 103%; in assay [19] it was 96.6%; in [10] it was 104%; in assay [11], 97.8%. Moreover, the growth in assay [12] was 96%; in [13] it was 108%; in assay [14], 126%; in assay [15], 102%; in [16], 95.2%; in assay [17], 105%.

Take `O=S(=O)(OCCOS(=O)(=O)c1ccccc1)c1ccccc1`: the growth in assay [1] was 103%; in [2], 97.1%; in assay [3] it was 83.2%; in assay [4], 102%; in [5], 105%; in assay [6] it was 89.8%. Also, the growth was 92.9% in assay [7]; 93% in assay [8]; 93.7% in assay [9]; 100% in assay [19]; 97% in assay [10]; 111% in assay [11]. The growth in assay [12] was 101%; in assay [13] it was 96.3%; in [14], 105%; in assay [15], 94.3%; in assay [16], 108%; in assay [17] it was 95.5%.

The values are drawn from PubChem BioAssay (NCI).
